# From ChEMBL document CHEMBL3988442, “University of Dundee, Small-Polar-MMV Screening Library” (2021)
# In all, about 48,000 compounds went through this assay and about 13,000 (27%) showed an effect of 50% or more. The list shows a part of the results.
# Test system: Wolbachia pipientis
# Experiment: Anti-Wolbachia Cell-Based Screen
# Assay type: functional
# Set-up: scale not given: in the data most compounds retested in dose-response had high values
# Conditions: 5 µM
row,Compound,Percent Effect [%]
1,O=C(O)C(F)(F)F.O=C(O)C(F)(F)F.O=C(O)C(F)(F)F.O=C(O)c1c(-c2cncnc2)ncc2c1CCN(Cc1cccnc1)C2,96.39
2,N#CCCN1CC(O)CN(C(=O)c2cccc(C(F)(F)F)c2)CC1=O (stereo unspecified),98.63
3,CN(C)c1ncc(-c2cc(C(=O)N3CCCC3)n(CC3CC3)c2)cn1,121.7
4,Cc1ccc2c(c1)OCCN2C(=O)c1ccc(=O)n(C)c1,10.97
5,Cc1cc(C)nc(Nc2nccnc2C2CCCN(C(CO)CO)C2)n1 (stereo unspecified),89.81
6,Cc1nc(-c2cccc(C#N)c2)nn1CC1(O)CCCCC1,-14.51
7,O=C(NCCN1CCOCC1)c1ccc(-c2ccccc2)[nH]c1=O,-12.34
8,Cc1c[nH]nc1C1CN(Cc2cnn(-c3ccccc3C(=O)O)c2)C1,143.7
9,CC(C)(O)CSCCNC(=O)c1cc(F)ccc1F,5.192
10,CO[C@H]1CN(S(=O)(=O)c2ccc(F)cc2)C[C@@]12CCCO2,187.7
11,O=C(CC1CCCO1)Nc1cccc(N2CCN(CC3CC3)CC2)c1 (stereo unspecified),-9.056
12,CC(CCn1cccn1)N1CCC(n2cc(C(C)(C)N)nn2)CC1 (stereo unspecified),-1.676
13,CCc1ccc(C2CCCN2C(=O)CNC(=O)CCC(C)C)o1 (stereo unspecified),9.018
14,CN(CC1=CCCN(Cc2cccc(C#N)c2)C1)C(=O)c1ccco1,6.358
15,CC(C)(CO)CNC(=O)c1ccnn1-c1ccc2ccccn12,-11.35
16,O=C(NCCc1nc(-c2cccnc2)no1)c1ccc(C2CCCO2)s1 (stereo unspecified),9.289
17,CC(=O)NC1CCN(C(=O)c2cnc(COc3ccccc3)nc2O)C1 (stereo unspecified),1.868
18,O=C(c1cscn1)N1CCCC12CCCN(S(=O)(=O)c1ccccc1)C2 (stereo unspecified),-2.919
19,COc1ccc2[nH]cc(-c3ccnc(N4CCC(C)CC4)n3)c2c1,108.4
20,Cc1cnn(CC2CN(CCS(=O)(=O)C(F)(F)F)CCO2)c1 (stereo unspecified),-38.13
21,CCC(C)(CNC(=O)Nc1nccs1)N1CCOCC1 (stereo unspecified),14.58
22,N#Cc1ccccc1N1CC2(CCCCN2CC2CC2)CC1=O.O=C(O)C(F)(F)F (stereo unspecified),-5.23
23,CCCc1cc(N2CCC(N[C@H]3CC[C@H](O)CC3)CC2)nc(C)n1,-4.932
24,c1ccc(-c2nnc3n2CCN(c2nc(C4CC4)ns2)C3)cc1,-0.2636
25,Cc1nccn1-c1cccc(C2CCCN2S(=O)(=O)N(C)C)n1 (stereo unspecified),5.145
26,COc1cccc(OCCCc2cc(C#N)ccn2)c1,-11.05

row,Compound,Percent Effect [%]
1,CC(C)CC(NC(=O)CN(C)C(=O)c1ccco1)c1cccs1 (stereo unspecified),25.03
2,COc1ccc(CN2CCSCC2)c(OC)c1,-5.529
3,CC(C)NC(=O)CCNC(=O)c1c(Br)c2ccccc2n1C,2.193
4,O=C(NCCC1CN(Cc2c[nH]cn2)CCO1)Nc1ccccc1 (stereo unspecified),-0.1872
5,Cc1nc(-c2noc3ccc(C(=O)NCCN4CCOCC4)cc23)co1,-13.78
6,CCn1cc(NC(=O)C2CCN(CC(=O)NC3CCCC3)CC2)cn1,91.7
7,CCCS(=O)(=O)NC(=O)c1ccc(CC)o1,-1.389
8,Fc1ccc(CN2CCc3ncnc(C4CCOC4)c3CC2)cc1.O=C(O)C(F)(F)F (stereo unspecified),-4.98
9,Cc1nc(COC[C@@H]2CCC[C@@]23CNCCO3)cs1.Cl.Cl,-7.746
10,Cn1cccc1C(=O)N1CCC2(CC1)c1nc[nH]c1CCN2S(C)(=O)=O,-21.07
11,CN(C)C(=O)N1CCc2c(COCC3CC3)cncc2C1,-21.89
12,NC1(c2nc(-c3ccccc3)cc(=O)[nH]2)CCCC1,-3.244
13,COc1ccc(Cl)cc1C(C(=O)O)N(C)Cc1ccon1 (stereo unspecified),-2.698
14,O=C(O)C(F)(F)F.O=C(c1ccncc1)N1CCOC2(COCCN(c3cncnc3)C2)C1 (stereo unspecified),-8.943
15,O=C(CCn1ccc2ccc(Br)cc21)/N=c1\[nH]nc(C2CCCO2)s1 (stereo unspecified),100.3
16,CCC(CC)c1cc(C(=O)N2CCCC(n3cncn3)C2)on1 (stereo unspecified),-3.018
17,COc1ccc(CNc2n[nH]c(C)n2)cc1,96.08
18,COc1ccc(-c2noc(CN3CC(n4cccn4)C3)n2)c(OC)c1,7.442
19,O=C(NCCCOc1cccnc1)c1cn(Cc2ccccc2F)nn1,-6.028
20,CCOC(=O)NC(CNC(=O)CCc1ccccn1)CC(C)C (stereo unspecified),-10.22
21,Cc1ccc(NC(=O)c2ccc(=O)n(CC(=O)Nc3nccs3)n2)cc1,101.8
22,Cc1ccsc1C(=O)N1CCc2ncc(CN3CCCC3)n2CC1.O=C(O)C(F)(F)F,-31.81
23,Cc1cccc(CN2CCOC(C)(C(=O)N3CCOCC3)C2)n1 (stereo unspecified),111.3
24,Cc1cc2c(=O)n(CC(=O)N3CCn4cccc4C3C(C)C)cnc2s1 (stereo unspecified),139.9
25,CCCC(=O)N1CCc2nc3cc(OC)c(OC)cc3c(=O)n2CC1,121.4
26,Cc1c(F)cccc1S(=O)(=O)NC(C)(C)CN.Cl,-6.464

row,Compound,Percent Effect [%]
1,CCOCC1C[C@@H]2OCCN(C(=O)c3ccc[nH]3)[C@H]2C1 (stereo partly specified),-14
2,O=C(Cn1ccc(=O)[nH]c1=O)NCc1cccnc1OCC(F)(F)F,7.684
3,CCc1cc(N[C@@H](CO)C(N)=O)n2nc(C)c(C)c2n1,2.16
4,O=C(O)C(F)(F)F.O=C(c1ccncc1F)N1CC[C@@H]2OC(COCC3CC3)CC[C@@H]21 (stereo partly specified),97.57
5,CSCCC(C)(O)CNC(=O)c1ccsc1 (stereo unspecified),-0.07665
6,O=C(NCCN1CCOCC1)c1ccc(-c2ccc(F)cc2)nc1O,-1.382
7,CN(C)C[C@@H]1CCC[C@@H]2CN(c3nccc(C(F)(F)F)n3)C[C@@H]21.O=C(O)C(F)(F)F,-9.332
8,N#Cc1ccc(C(=O)N2CCc3c(COCC4CC4)cncc3C2)cc1,120.9
9,CN(CC(=O)N1CCCC1)C(=O)c1cccn1CCc1ccccc1,-6.272
10,COc1ccc(-c2cnc(N(C)C)nc2C2CNCCO2)cc1.Cl (stereo unspecified),76.7
11,Cn1cc(NC(=O)Cc2cccs2)c(=O)n(C)c1=O,-7.177
12,CCC(CNC1CCN(C(=O)N(C)C)CC1)Oc1ccccc1C (stereo unspecified),14.11
13,O=C(NC1CCC1)[C@H]1CCS(=O)(=O)[C@@H]2CN(CCc3ccccc3)C[C@H]12.O=C(O)C(F)(F)F,0.08141
14,FC(F)(F)c1ccc(-c2cc(NC3CCNCC3)nc3[nH]ccc23)nc1,-3.524
15,CN(C)CCN1CCO[C@H]2CN(C(=O)N(C)C)C[C@H]21.O=C(O)C(F)(F)F.O=C(O)C(F)(F)F,6.005
16,CN(Cc1cn2c(n1)CN(C(=O)C1CCOCC1)CC2)Cc1ccco1,-9.912
17,O=C(O)C(F)(F)F.c1ccc(OCc2nnn3c2CN(c2ncccn2)CCC3)nc1,-15.4
18,Cc1cn(CC(=O)NC2CCC(C(=O)O)CC2)c2ccccc12 (stereo unspecified),-7.822
19,CC(=O)Nn1ccc2c(nnc3c(-c4ccccc4)cnn32)c1=O,95.62
20,Cc1cc(N2CCOC(CN)C2)nc(-c2ccccc2)n1 (stereo unspecified),6.388
21,O=C1CCC[C@]2(CN(S(=O)(=O)N3CCOCC3)C[C@H]2c2cccnc2)N1,174.7
22,CC(C)n1ccnc1C1CCCN(c2cc(C(=O)NC3CC3)ccn2)C1 (stereo unspecified),11.95
23,Cn1cccc1C(=O)N1CCC2(CCCN2S(C)(=O)=O)CC1,-6.458
24,O=C(Cn1ccc2ccc(Br)cc21)NC[C@@H]1CCCN2CCCC[C@H]12,19.6
25,COc1ccccc1C(=O)N(Cc1nc(C)cs1)CC1CCCO1 (stereo unspecified),-4.042
26,COc1ccc(CNCCC(=O)N2CCc3sccc3C2)cc1O,-10.83

row,Compound,Percent Effect [%]
1,Cc1cccc(-c2ccc(C(=O)NCC(C)(C)C(N)=O)c(=O)[nH]2)c1,6.298
2,O=C(N1CCOCC1)N1C[C@@H]2OCCN(C(=O)c3ccco3)[C@@H]2C1,-0.4256
3,CN[C@@H]1CCC[C@@H](Oc2ccccc2Oc2ccc(C)cc2)[C@@H]1O,109.8
4,O=C(c1cnc(NCc2sccc2Br)c(Cl)c1)N1CCCCC1,-7.953
5,O=C(c1cncc(N2CCC(O)(CO)CC2)n1)N1CCCC1,-6.183
6,CN(CCC(O)c1ccccc1)c1cc(N2CCOCC2)ncn1 (stereo unspecified),3.711
7,Cc1c(C(=O)NC2(C#N)CCSC2)nnn1-c1ccccc1Cl (stereo unspecified),1.619
8,CCC(NC1Cc2ccccc2C1)c1ccc(S(C)(=O)=O)cc1 (stereo unspecified),106.7
9,CNc1nc2c(c(C(=O)N3CCCC3)n1)CN(C(=O)CCSC)CC2,109.5
10,O=C(O)C(F)(F)F.O=C(c1ccncc1F)N1CCc2ncnc(C3CC3)c2CC1,13.05
11,Cc1ccc(NC2CCN(C(=O)Cn3nc(C)cc3C)CC2)nn1,-9.924
12,Cc1ccc(F)cc1C(=O)N1CCOCC12CCCC2,111.7
13,CN(Cc1cnccn1)C(=O)Nc1cc(F)cc(N2CCCC2)c1,16.17
14,CN(Cc1noc(C(C)(C)C)n1)C1CCCN(c2cccnn2)C1 (stereo unspecified),102.2
15,CCc1ccc(O)c(C(=O)N2CCCN(CC(=O)N(CC)CC)CC2)c1,-4.449
16,CCn1ncc2c1C(COC)CN(c1ncc(F)cn1)C2.O=C(O)C(F)(F)F.O=C(O)C(F)(F)F (stereo unspecified),103.8
17,CCN1CCN(C2CCN(Cc3noc(C)n3)CC2)C1=O,2.974
18,CCC(O)Cn1nc(-c2ccc(C(=O)O)cc2)cc1-c1cccc(F)c1 (stereo unspecified),112
19,Cc1cccc(N2CCOCC3(C2)CN(c2cnn(C)c2)C(=O)CO3)n1.O=C(O)C(F)(F)F (stereo unspecified),85
20,CNc1cncc(C2CCCN2C(=O)CCn2ccnc2C(C)C)n1 (stereo unspecified),103
21,Cc1nc(CCN)cc(N(C)Cc2nc3ccc(F)cc3[nH]2)n1,-5.934
22,CCC(C(=O)NCc1ccncc1)N(c1cccc(Cl)c1)S(C)(=O)=O (stereo unspecified),-1.901
23,CC(C)Nc1nc2c(c(NC3CC3)n1)CCN(Cc1nccn1C)CC2.O=C(O)C(F)(F)F,5.459
